# Assay outcomes (PubChem BioAssay)
# The full list was thinned out, with hits kept by preference.
# fixLJ activator: activators of Burkholderia fixLJ two-component system, primary screen, B. multivorans, GFP reporter | hit rate 0.3% among 29,000 | B. multivorans fixK-promoter GFP reporter, 18 h; active compounds read high | z-score (no concentration beside the values);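 active = replicate mean overnight rise in green fluorescent reporter signal, 3 or more SD over negative controls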
# * hit, by the source's call; ! = a repeat was not active.
SMILES,fixLJ activator
CC1(C(=O)NCc2ccc3c(c2)CCO3)CC12CCNCC2 (stereo unspecified),0.09
Cn1ccnc1NC(=O)CCSc1ccc2c(c1)OCCO2,0.51
CCOc1ccc(NC(=O)Cn2c(=O)n(CCCCC(=O)NCCc3ccc(Cl)cc3)c(=O)c3ccccc32)cc1,-1.55
Cc1ccc2nc(-c3c[nH]c4ccccc34)c(Nc3ccccc3C)n2c1,-0.83
O=C1C(O)=C(O)C(=O)C(O)=C1O,7.43*
Cc1ccc(C)c(Cn2c3ccccc3c3cnn(CC(=O)NCCC4=CCCCC4)c(=O)c32)c1,-0.36
Nc1c(C(=O)Nc2ccccc2Br)sc2nc(-c3cccs3)ccc12,-4.13
Cc1ccc2nc(-c3ccc(NC(=O)C(F)(F)F)cc3)sc2c1,-2.52
CCc1ccc(NC(=O)CC2C(=O)N(c3ccc(C)cc3)C(=O)N2C2CCCC2)cc1 (stereo unspecified),-0.62
O=C(Cn1ncc2c3ccccc3n(Cc3ccccc3F)c2c1=O)N1CCCCCC1,-0.94
O=C(Cn1ncc2c3ccccc3n(Cc3ccc(Cl)cc3)c2c1=O)NC1CCCCCC1,10.7*
CCN(C(=O)c1nn(-c2ccc(OC)c(Cl)c2)c(=O)c2c1c1ccccc1n2C)c1cc(OC)ccc1OC,-0.06
COc1ccc(C2=C(Nc3ccc(C)c(C)c3)c3ccccc3C2=O)cc1,-1.95
CC(=O)Nc1ccc(S(=O)(=O)N2CCC(c3nnnn3-c3ccccc3)CC2)cc1,-0.24
Cc1cccc(C(C)C)c1NC(=O)Cn1c(=O)oc2cc(S(=O)(=O)N3CCCC3)ccc21,-0.27
CC1CCC(NC(=O)Cn2ncc3c4ccccc4n(Cc4ccc(Cl)cc4)c3c2=O)CC1 (stereo unspecified),2.94
COc1cccc(-c2nnc(-c3cc4cc(Cl)ccc4oc3=O)o2)c1,-0.27
Cc1ccccc1NC(=O)CCS(=O)(=O)c1cc(Br)cc2c1N(C(=O)C1CC1)CC2,0.43
O=C(Cn1ncc2c3ccccc3n(Cc3ccc(F)cc3)c2c1=O)NC1CCCCCC1,-2.36
CCCCN(CCCNC(=O)c1cc(Nc2cccc(SC)c2)nc2ccccc12)Cc1ccccc1,3.17*
O=c1oc2c3c(ccc2c2ccccc12)OCN(Cc1cccc(Cl)c1)C3,-0.72
Cc1ccc(S(=O)(=O)c2nc(-c3ccccc3Cl)oc2N2CCCCCC2)cc1,1.15
CN1C(C(=O)c2ccccc2)=C(NC(=O)c2ccccc2Br)c2ccccc2S1(=O)=O,3.63*
COc1ccc(C(=O)Nc2noc3ccccc23)cc1,-1.31
O=C(Cn1ncc2c3ccccc3n(Cc3cccc(Cl)c3)c2c1=O)NCCCN1CCCCC1,16.1*
SMILES,fixLJ activator
CCCN(CCC)CCCNC(=O)Cn1ncc2c3ccccc3n(Cc3ccc(F)cc3)c2c1=O,-1.67
CN1C(C(=O)c2ccccc2)=C(NC(=O)c2ccc(F)cc2)c2ccccc2S1(=O)=O,7.46*
CCCNC(=O)c1c(NC(=O)c2ccccc2)sc2c1CCC(C(C)(C)C)C2 (stereo unspecified),-1.04
CN1CCN(C(=O)Cn2ncc3c4ccccc4n(Cc4ccc(F)cc4)c3c2=O)CC1,-1.66
Cc1ccccc1Cn1c2ccccc2c2cnn(CC(=O)NCc3cccc(Cl)c3)c(=O)c21,-1.53
CC(C)c1ccc(/C=C(\C#N)c2nc(-c3cc4ccccc4oc3=O)cs2)cc1,1.03
Cc1ccc(NC(=O)Cn2c(=O)n(Cc3ccco3)c(=O)c3ccccc32)cc1,-1.84
CN(Cc1ccc2nsnc2c1)C(=O)NCCCCN1CCCC1,-1.24
COc1cccc(NC(CNS(=O)(=O)c2ccc(Cl)cc2)c2ccccc2)c1 (stereo unspecified),4.19*
O=C1CC2(CCN(Cc3ncc[nH]3)CC2)OCCN1CC1CCC1,0.31
Brc1ccccc1-n1ncc2c1ncn1nc(Cc3ccccc3)nc21,-1.46
COc1cc(C(=O)Nc2ccccc2OCc2cc(=O)n3c(C)csc3n2)cc(OC)c1OC,0.02
CC(C)c1ccc(C2Sc3ccccc3NC3=C2C(=O)c2ccccc23)cc1 (stereo unspecified),2.65
c1ccc(-c2cc(NCCc3noc(C4CCCO4)n3)n3nccc3n2)cc1 (stereo unspecified),0.03
CNCCCN1c2ccccc2CCc2ccccc21,-0.74
CO[C@@]1(NC(=O)C(C(=O)O)c2ccc(O)cc2)C(=O)N2C(C(=O)O)=C(CSc3nnnn3C)CO[C@@H]21 (stereo partly specified),0.15
CCc1ccc(C2Sc3ccccc3NC3=C2C(=O)c2ccccc23)cc1 (stereo unspecified),3.32*
Nc1c(C(=O)Nc2ccc(F)c(F)c2)sc2nc(-c3ccncc3)ccc12,-0.61
CCCCC(=O)OC1=C(C(=O)c2ccccc2)N(C)S(=O)(=O)c2ccccc21,2.27
COc1ccc(/C=C(/C#N)c2nc(-c3ccc(Br)cc3)cs2)cc1,-1.18
O=c1oc2ccccc2cc1-c1nnc(Nc2ccc(Cl)cc2Cl)s1,-0.45
CCc1ccc(-c2nc(CN3CCCC(C(=O)NCc4ccccc4Cl)C3)c(C)o2)cc1 (stereo unspecified),-2.1
O=C(Cn1ncc2c3ccccc3n(Cc3cccc(Cl)c3)c2c1=O)NC1CCCCCC1,22.5*
COc1ccc(OC)c(NC(=O)c2nc(SCc3ccccc3F)ncc2Cl)c1,1.82
COc1ccccc1NC(=O)c1sc2nc3c(cc2c1N)CCCCCC3,-2.17
SMILES,fixLJ activator
O=C(Cn1ncc2c3ccccc3n(Cc3ccccc3)c2c1=O)NCCc1ccc(Cl)cc1,0.29
COc1cc(OC)c(NC2=C(c3ccc(C(F)(F)F)cc3)C(=O)c3ccccc32)cc1Cl,-0.77
Cc1ccc(C)c(NC(=O)Nc2csc3c2CCCC3)c1,0.31
CCC(C)C(=O)N1CCc2ccc(S(=O)(=O)N3CCN(C)CC3)cc2C1 (stereo unspecified),-0.97
COC(=O)CN1C(C(=O)c2ccccc2)=C(OC(=O)c2ccc(F)cc2)c2ccccc2S1(=O)=O,1.56
CNC(=O)c1noc(CNCc2cc(=O)c3c(C)ccc(C)c3[nH]2)n1,-0.71
O=c1oc2ccc3ccccc3c2cc1-c1nnc(Nc2ccccc2F)s1,0.59
CSc1cccc(Nc2cc(C(=O)NCCc3ccc(Cl)cc3)c3ccccc3n2)c1,1.99
O=S(=O)(c1ccccc1)c1nc(-c2ccccc2Cl)oc1N1CCCCCC1,3.2*
Nc1c(C(=O)Nc2ccc(Cl)cc2F)sc2nc(-c3cccs3)ccc12,8.67*
Cc1cc(C)n2nc(SCC(=O)Nc3ccccc3)nc2n1,0.28
O=C(CN(CCc1ccccc1)S(=O)(=O)c1ccc(Br)cc1)NCc1ccc(Cl)cc1,0.62
Cn1c(=O)c2nc3ccc(NC(=O)C(F)(F)F)cc3nc2n(C)c1=O,13.8*
Cc1ccc(CNC(=O)c2ccc(Cn3c(=O)c4ccccc4n(CC(=O)Nc4c(C)cc(C)cc4C)c3=O)cc2)cc1,-0.52
COc1ccc2c(c1)CCc1sc(NC(=O)c3ccc(Cl)cc3)nc1-2,-0.11
Cc1cccc(C)c1NC(=O)Cn1c(=O)n(Cc2ccc(C(=O)NCc3ccco3)cc2)c(=O)c2sccc21,-4.42
Cc1ccccc1NC(=O)c1sc2nc3c(cc2c1N)CN(Cc1ccccc1)CC3,0.8
Cc1cccc(NC(=O)CCS(=O)(=O)c2cc(Br)cc3c2N(C(=O)C2CC2)CC3)c1C,0.77
CCC(=O)N1CCc2cc(Br)cc(S(=O)(=O)CCC(=O)Nc3cccc(C)c3C)c21,3.42*
CCn1c(N)nc2cc(C(=O)NCCCc3nc(C)c(C)s3)cnc21,1.91
Cc1cccc(NC(=O)CSC2=Nc3ccccc3C3=NC(CC(=O)NCc4cccs4)C(=O)N23)c1 (stereo unspecified),-0.98
